Hits are enriched below; roughly 2.7% of the tested compounds scored in any of these assays.
Shn3 inh set2: inhibitors of Schnurri-3 3'UTR reporter in osteoblasts. inhibition, % at 12.5 µM. 360,000 compounds, 0.52% hits. Clone20 osteoblast Shn3 3'UTR firefly luciferase, 24 h;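 active means mean inhibition of at least 75% with every replicate also reaching 75%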
CF NFkB inh: blocks PAF-induced NF-kB reporter in cystic fibrosis cells. AID 588850. inhibition, % at 5 µM. 360,000 compounds, 0.86% hits. KKLEB NF-kB-GFP reporter, GFP fluorescence overnight;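 active means at least 50% inhibition at 5 µM, scaled per plate between neutral and stimulator controls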;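 further: PAF is a Pseudomonas aeruginosa culture filtrate used as stimulus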
MITF TRPM1 inh: MITF TRPM1 promoter inhibition in SK-MEL-5 cells. AID 488899. 330,000 compounds, 0.83% hits. SK-MEL-5 TRPM1 promoter luciferase, 24 h. inhibition, % at 12.5 µM;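 active means mean inhibition across replicates of 60% or more, whatever share of single replicates reaches that level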
KKLEB tox: counter-screen for CF NF-kB inhibitors: cytotoxicity; KKLEB CF airway cells viability, ATPlite luminescence, overnight; hits give low values; cells stimulated with P. aeruginosa culture filtrate; activity change (cytotoxicity), % at 5 µM; 360,000 compounds, 0.36% hits;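 active means corrected activity change at or below -50% at 5 µM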
HIF-2a block: HIF-2a inhibition | 786-0 RCC cells HIF-2a reporter, luciferase luminescence, overnight | inhibition, % at 18.8 µM | 360,000 compounds, 0.72% hits;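 active means inhibition of the luminescence signal of 40% or more relative to plate controls, in a single-dose primary screen at 18.75 µM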
Peg3 prom inh: reduces Peg3 promoter-driven luciferase expression in HeLa; HeLa PEG-Prom luciferase reporter, luminescence, overnight; inhibition, % at 20 µM; 360,000 compounds, 1.7% hits; AID 588405;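 active means inhibition of at least 50% at 20 µM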
A number is an active result; – = inactive; ? = inconclusive; · = no result shown.

SMILES	Shn3 inh set2	CF NFkB inh	MITF TRPM1 inh	KKLEB tox	HIF-2a block	Peg3 prom inh
COc1ccc(/C=C/c2c([N+](=O)[O-])c(=O)n(C)c(=O)n2C)c(OC)c1	–	–	–	–	–	–
COc1ccc(C(=O)NNC(=O)c2cccc(S(=O)(=O)N3CCOCC3)c2)cc1	96	–	–	–	–	–
CCN1C(=O)CC(c2ccccc2)N(C2CCCC2)c2nc(Nc3ccc(C(=O)NC4CCN(C)CC4)cc3OC)ncc21 (stereo unspecified)	–	–	87.4	–	–	93.7
O=C1/C(=C\c2cc(Br)cc(Br)c2O)SC(=S)N1Cc1ccccc1	–	–	–	–	–	73
O=C(Nc1ccc(Cl)cn1)c1cc2ccccc2o1	–	–	–	–	–	–
CN(C)C(=O)c1ccc(SC(=S)NCc2ccccc2)cc1	?	–	·	–	–	85
CC(C)(C)n1nnnc1C(c1cc2ccccc2o1)N1CCOCC1 (stereo unspecified)	·	·	·	·	–	·
CCN1/C(=C/c2ccc3ccccc3[n+]2CCCS(=O)(=O)[O-])C=Cc2cc(C)ccc21	–	–	–	–	–	–
CNC(=O)c1cccc(NC(=O)c2cc(-c3ccccc3)nc3c2cnn3C(C)C)c1	–	–	–	–	–	59.1
O=C(CCCCCN1C(=O)c2ccccc2C1=O)Nc1ccccc1	–	–	–	–	–	–
NC[C@H](Cc1ccccc1)NCCCCC1CCCCC1	–	–	–	–	–	–
C[C@H](CO)N1C[C@H](C)[C@@H](CN(C)C(=O)Nc2ccccc2)Oc2ncc(-c3ccc(C#N)cc3)cc2C1=O	–	–	·	–	–	–
COC(=O)[C@H]1C[C@H](OC(=O)NCc2ccccc2F)[C@@]2(O)CN(S(=O)(=O)c3ccc(C)cc3)CC2[C@H]1C(=O)OC (stereo partly specified)	–	–	·	–	–	–
C[C@@H]1C[C@H]2[C@@H]3C[C@H](F)C4=CC(=O)C=C[C@]4(C)[C@@]3(F)[C@@H](O)C[C@]2(C)[C@@]1(O)C(=O)COC(=O)C(C)(C)C	–	76	–	–	–	–
O=C(NCc1ccccc1)C1c2ccccc2OCC(=O)N1Cc1ccco1 (stereo unspecified)	·	·	·	·	–	·
CC1CCN(S(=O)(=O)c2ccc(NC(=O)c3ccncc3)cc2)CC1	–	–	–	–	–	–
Cc1cccc(NC(=O)c2nc[nH]c2C(=O)NC2CCN(C(=O)OC(C)(C)C)CC2)c1	–	–	–	–	–	61
CSc1ccc(Cn2c(C)c(C(=O)NCc3ccco3)sc2=O)cc1	–	–	·	–	–	–
Cc1ccc(C(=O)Cn2c(=N)n(CCN3CCOCC3)c3ccccc32)cc1	–	–	–	–	–	–
Nc1ncnc2c1ncn2[C@@H]1O[C@H](CNCc2ccc(-n3cccn3)cc2)[C@@H](O)[C@H]1O	–	–	–	–	–	–
CCOC(=O)C1=C(C)NC(C)=C(C(=O)OCC)C1C(=O)OCC(=O)NCc1ccco1	96	–	–	–	–	–
CCCCCNC(=O)C(c1cccc2ccccc12)n1c(=O)c(-c2cc3ccccc3[nH]2)nc2ccccc21 (stereo unspecified)	·	·	·	·	–	·
Cc1c(CCCl)c(Cl)n2c(nc3ccccc32)c1C#N	98.7	77.5	97.4	-84.8	83.7	101.0
O=C(Cc1ccccc1)NCC(=O)N/N=C/c1ccc([N+](=O)[O-])s1	–	–	83	–	–	–
Cc1ccccc1NC(=O)c1cccc2nc3ccccc3nc12	–	–	66	–	–	–
SMILES	Shn3 inh set2	CF NFkB inh	MITF TRPM1 inh	KKLEB tox	HIF-2a block	Peg3 prom inh
N=c1n(CCN2CCCCC2)c2ccccc2n1CC(=O)c1ccc(Cl)c(Cl)c1	–	–	·	–	–	–
COc1ccc(CN2C(=O)C(CC(=O)NCCCCc3ccccc3)CC(C(=O)N(C)C)=C2C)cc1 (stereo unspecified)	–	–	·	–	–	–
CCC(C)[C@H]1CNCCN1CCc1cc(C(F)(F)F)cc(C(F)(F)F)c1 (stereo partly specified)	–	–	–	–	–	–
COc1cc([N+](=O)[O-])cc(/C=C2/SC(=S)N(Cc3ccccc3)C2=O)c1O	–	–	–	–	–	51
COc1cc(CNCCCN2CCOCC2)ccc1OCC(=O)Nc1cccc(C(F)(F)F)c1	–	–	–	–	–	–
COC(=O)C[C@@H]1CC[C@H](NS(=O)(=O)c2cccc(F)c2)[C@@H](CO)O1	·	·	·	·	–	·
c1ccc(CNc2nc(N3CCN(Cc4ccccc4)CC3)nc3ccccc23)cc1	–	–	·	–	–	64.7
O=C1c2ccccc2-c2onc3ccc(NCc4ccco4)c1c23	–	–	–	–	–	–
Cc1cccc(Nc2ncnc(N)c2[N+](=O)[O-])n1	–	–	–	–	–	–
O=C(c1ccccc1F)N1CCC2CC1c1cc(N3CCCCC3)ccc12 (stereo unspecified)	–	–	·	–	–	–
COc1ccc(-c2csc(NC(=O)c3ccc(OCC(=O)N4CCOCC4)c(OC)c3)n2)cc1OC	–	–	–	–	–	92
Cc1ccc(Cn2c(=N)n(CC(=O)c3ccc([N+](=O)[O-])cc3)c3ccccc32)cc1	–	–	98.3	-61.3	–	102.5
O=C(c1ccccc1)C(CN1CCCCC1)c1ccccc1 (stereo unspecified)	?	85	97	-63	–	103
Cc1cc(C(=O)N/N=C/c2ccc([N+](=O)[O-])s2)n[nH]1	·	–	70	–	–	–
CC(=O)C12OC(C)(C)OC1CC1C3CCC4=CC(=O)C=CC4(C)C3(F)C(O)CC12C (stereo unspecified)	–	79	–	–	–	–
CCOc1ccccc1C1CC(=O)Nc2cc3c(cc21)OCO3 (stereo unspecified)	–	–	–	–	–	–
O=C(NCCOc1ccc(F)cc1)c1ccccc1SCc1ccccc1	–	–	–	–	–	60
COc1ccccc1N(Cc1ccccc1)S(=O)(=O)c1cccc(C(=O)NC2CC(C)(C)NC(C)(C)C2)c1	–	–	–	–	–	87
COc1cc(C(=O)NC2CCN(C)CC2)ccc1Nc1ncc2c(n1)N(C1CCCCC1)CCC(=O)N2C	–	–	?	–	–	90.7
CCCCNc1c(-c2cccc(-c3cc(C(C)=O)cs3)c2)nc2cc(C)ccn12	–	–	–	–	–	60
CCc1nc2ccc(C(=O)Nc3cccc(NS(C)(=O)=O)c3)cn2c1N(CC)Cc1cccc(Br)c1	–	–	·	–	–	–
